# From PubChem BioAssay (Tox21)
# Unmarked numbers belong to inactive results. Results filed as inconclusive are left out. Entries that show only a call come without a potency. Active and inactive are the calls of the source. Unless noted, calls follow the shape of the dose curve; as a rule, active = well fitted curve in the direction sought with a large enough effect in the repeat runs; inconclusive = weak or mixed curves; inactive = no such curve, though single readings can be large; an effect the other way counts as inactive or inconclusive.
# Tests used:
# [1] = A CellTox Green Cytotoxicity Assay to monitor cytotoxicity in HEK293 cells - 32 hour (AID 1224881); also: nearly all actives have a fitted effect of over 40% in size; also: potency is read from the fitted curve at half-maximal effect
# Method in brief: (§1)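 Read-out: fluorescence of a cell-impermeant cyanine dye staining DNA of dead cells, proportional to cytotoxicity. HEK293, 600 cells/well with reagent, compound (23 nL DMSO) added after 5 h; reads at 0, 8, 16, 24, 32, 40 h.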
# [2] = A CellTox Green Cytotoxicity Assay to monitor cytotoxicity in HepG2 cells - 0 hour (AID 1224882); also: nearly all actives have a fitted effect of over 35% in size; also: potency is read from the fitted curve at half-maximal effect
# Method in brief: (§2)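 HepG2, 600 cells/well premixed w/ CellTox Green; 5 h settle, 37 C/5% CO2; pintool cpd add (DMSO); 37 C, 40 h; fluorescence read at 0, 8, 16, 24, 32, 40 h.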
# [3] = A CellTox Green Cytotoxicity Assay to monitor cytotoxicity in HepG2 cells - 32 hour (AID 1224883); also: nearly all actives have a fitted effect of over 50% in size; also: potency is read from the fitted curve at half-maximal effect
# Method in brief: as §2
# [4] = A CellTox Green Cytotoxicity Assay to monitor cytotoxicity in HEK293 cells - 8 hour (AID 1224884); also: nearly all actives have a fitted effect of over 35% in size; also: potency is read from the fitted curve at half-maximal effect
# Method in brief: as §1
# [5] = qHTS RealTime-Glo MT Cell Viability Assay in HepG2 cells - 16 hour (AID 1224885); also: nearly all actives have a fitted effect of over 50% in size; also: potency is read from the fitted curve at half-maximal effect
# Method in brief: (§3)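 HepG2 suspension premixed with RealTime-Glo reagents is plated at 600 cells per well and left 5 h at 37 C/5% CO2. Compounds in DMSO then go in, and bioluminescence reflecting viable cell number is recorded over 40 h.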
# [6] = qHTS RealTime-Glo MT Cell Viability Assay in HEK293 cells - 24 hour (AID 1224886); also: nearly all actives have a fitted effect of over 50% in size; also: potency is read from the fitted curve at half-maximal effect; as to activity change, negative = cytotoxicity: top concentration of the series differs between compounds
# Method in brief: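 Reads taken at 0, 8, 16, 24, 32 and 40 h from the same wells. HEK293 cells (600/well) carried RealTime-Glo reagents from seeding, with compound added after a 5 h settle at 37 C.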
# [7] = qHTS RealTime-Glo MT Cell Viability Assay in HepG2 cells - 0 hour (AID 1224889); also: nearly all actives have a fitted effect of over 50% in size; also: potency is read from the fitted curve at half-maximal effect
# Method in brief: as §3
# [8] = A CellTox Green Cytotoxicity Assay to monitor cytotoxicity in HepG2 cells - 8 hour (AID 1224890); also: nearly all actives have a fitted effect of over 45% in size; also: potency is read from the fitted curve at half-maximal effect
# Method in brief: as §2
# [9] = qHTS assay to identify small molecule antagonists of the estrogen receptor alpha (ER-alpha) signaling pathway using the BG1 cell line in the presence of 0.1 nM 17-beta-estradiol - cell viability counter screen (AID 1259241); also: nearly all actives have a fitted effect of over 40% in size
# Method in brief: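 VM7Luc4E2 cells (endogenous full-length ER-alpha, 4xERE-luciferase), cultured 5 days in charcoal-stripped serum, exposed to compounds with 0.1 nM 17beta-estradiol (final) for 22 hr at 37C. Viability read in same wells as live-cell protease fluorescence after 30 min.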
# [10] = qHTS assay to identify small molecule antagonists of the androgen receptor (AR) signaling pathway using the MDA cell line in the presence of 0.5 nM R1881 - cell viability counter screen (AID 1259242); also: nearly all actives have a fitted effect of over 45% in size; also: potency is read from the fitted curve at half-maximal effect
# Method in brief: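 Live-cell protease fluorescence, CellTiter-Fluor, 30 min at 37C. Cells: MDA-kb2, 3,000/well, preincubated 5 hr. Compounds plus 0.5 nM R1881 final, 16 hr, 37C, 0% CO2.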
# [11] = target: Estrogen receptor (Homo sapiens) (UniProt P03372); assay: qHTS assay to identify small molecule antagonists of the estrogen receptor alpha (ER-alpha) signaling pathway using the BG1 cell line in the presence of 0.1 nM 17-beta-estradiol (AID 1259244); also: nearly all actives have a fitted effect of over 50% in size
# Estrogen receptor (Homo sapiens), sequence (P03372 whole entry, looked up): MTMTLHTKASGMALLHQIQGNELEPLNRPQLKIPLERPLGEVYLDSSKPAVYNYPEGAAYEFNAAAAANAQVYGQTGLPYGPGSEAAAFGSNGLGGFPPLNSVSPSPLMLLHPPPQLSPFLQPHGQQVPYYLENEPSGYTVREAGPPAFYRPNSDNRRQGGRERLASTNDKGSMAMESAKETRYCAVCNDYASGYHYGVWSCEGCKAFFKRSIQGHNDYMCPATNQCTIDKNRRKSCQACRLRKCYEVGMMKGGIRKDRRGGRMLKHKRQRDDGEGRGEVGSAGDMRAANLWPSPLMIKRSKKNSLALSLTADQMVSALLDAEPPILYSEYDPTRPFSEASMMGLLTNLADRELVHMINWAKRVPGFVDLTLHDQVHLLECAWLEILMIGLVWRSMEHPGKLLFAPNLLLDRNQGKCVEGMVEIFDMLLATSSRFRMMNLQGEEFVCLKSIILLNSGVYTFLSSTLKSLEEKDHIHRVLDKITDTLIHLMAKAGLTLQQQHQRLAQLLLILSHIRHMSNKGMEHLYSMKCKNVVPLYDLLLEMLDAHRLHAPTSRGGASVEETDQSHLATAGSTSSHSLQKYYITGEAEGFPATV
# Method in brief: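 Luminescence after ONE-Glo (30 min, room temperature) measured ERE-luciferase activity in VM7Luc4E2 cells treated 22 h with compound and 0.1 nM final 17beta-estradiol as stimulator.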
# [12] = qHTS assay to identify small molecule HDAC inhibitors (AID 1259364);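 also: wild-type HCT-116 cells with endogenous class I/II HDAC activity; top concentration of the series differs between compounds; nearly all actives have a fitted effect of over 45% in size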
# Method in brief: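 HCT-116 (wild type), 1,500 cells/well, overnight; compound 2 hr 37C 5% CO2; HDAC-Glo I/II reagent 30 min RT; luminescence readout.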
# [13] = qHTS assay to identify small molecule HDAC inhibitors - cell viability counter screen (AID 1259365)
# Method in brief: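 Wild-type HCT-116 cells, 1,500/well, cultured overnight, then compound-treated 2 h at 37 C. Viability measured as ATP luminescence with CellTiter-Glo after 30 min at room temperature.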
# [14] = qHTS assay to identify small molecule agonists of the sonic hedgehog signaling (Shh) pathway - cell viability counter screen (AID 1259366); also: nearly all actives have a fitted effect of over 50% in size; also: potency is read from the fitted curve at half-maximal effect
# Method in brief: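 NIH/3T3-derived Gli1-Luc reporter cells, 2,000 per well, received compound after 4 h and were treated about 23 h at 37C. Viability measured in the same wells by CellTiter-Fluor fluorescence after 1 h.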
# [15] = qHTS assay to identify small molecule antagonists of the sonic hedgehog signaling (Shh) pathway - cell viability counter screen (AID 1259367); also: nearly all actives have a fitted effect of over 55% in size; also: potency is read from the fitted curve at half-maximal effect
# Method in brief: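 Cytotoxicity was assessed in parallel with Shh reporter activity by measuring live-cell protease fluorescence (CellTiter-Fluor) in NIH/3T3 cells stably carrying Gli1-Luc, treated with compound under conditioned medium stimulation for 23 hr plus 1 hr reagent incubation.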
# [16] = qHTS assay to identify small molecule agonists of the sonic hedgehog signaling (Shh) pathway (AID 1259368; calls by dose curve;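 also: NIH/3T3-derived 3T3Gli1-Luc cells carrying a stable Gli1-driven firefly luciferase reporter; series mostly up to about 92 µM; nearly all actives have a fitted effect of over 15% in size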)
# Method in brief: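 Read-out: firefly luciferase luminescence from a Gli1 response element reporter stably integrated in NIH/3T3-derived 3T3Gli1-Luc cells, measured 30 min at room temperature after reagent addition. Compound exposure lasted 24 hr at 37 C, 5% CO2.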
# [17] = qHTS RealTime-Glo MT Cell Viability Assay in HEK293 cells - 8 hour (AID 1224887); also: nearly all actives have a fitted effect of over 50% in size; also: potency is read from the fitted curve at half-maximal effect; as to activity change, negative = cytotoxicity: top concentration of the series differs between compounds
# Method in brief: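 Luminescence readout at each listed time point; HEK293, 600 cells/well, RealTime-Glo MT reagent added with cells; compounds pinned (23 nL in DMSO) after 5 h at 37 C; continuous culture at 37 C.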
# [18] = A CellTox Green Cytotoxicity Assay to monitor cytotoxicity in HEK293 cells - 16 hour (AID 1224888); also: nearly all actives have a fitted effect of over 35% in size; also: potency is read from the fitted curve at half-maximal effect
# Method in brief: as §1
# [19] = target: Androgen receptor (Homo sapiens) (UniProt P10275); assay: qHTS assay to identify small molecule antagonists of the androgen receptor (AR) signaling pathway using the MDA cell line in the presence of 0.5 nM R1881 (AID 1259243); also: nearly all actives have a fitted effect of over 50% in size; also: potency is read from the fitted curve at half-maximal effect
# Androgen receptor (Homo sapiens), sequence (P10275 whole entry, looked up): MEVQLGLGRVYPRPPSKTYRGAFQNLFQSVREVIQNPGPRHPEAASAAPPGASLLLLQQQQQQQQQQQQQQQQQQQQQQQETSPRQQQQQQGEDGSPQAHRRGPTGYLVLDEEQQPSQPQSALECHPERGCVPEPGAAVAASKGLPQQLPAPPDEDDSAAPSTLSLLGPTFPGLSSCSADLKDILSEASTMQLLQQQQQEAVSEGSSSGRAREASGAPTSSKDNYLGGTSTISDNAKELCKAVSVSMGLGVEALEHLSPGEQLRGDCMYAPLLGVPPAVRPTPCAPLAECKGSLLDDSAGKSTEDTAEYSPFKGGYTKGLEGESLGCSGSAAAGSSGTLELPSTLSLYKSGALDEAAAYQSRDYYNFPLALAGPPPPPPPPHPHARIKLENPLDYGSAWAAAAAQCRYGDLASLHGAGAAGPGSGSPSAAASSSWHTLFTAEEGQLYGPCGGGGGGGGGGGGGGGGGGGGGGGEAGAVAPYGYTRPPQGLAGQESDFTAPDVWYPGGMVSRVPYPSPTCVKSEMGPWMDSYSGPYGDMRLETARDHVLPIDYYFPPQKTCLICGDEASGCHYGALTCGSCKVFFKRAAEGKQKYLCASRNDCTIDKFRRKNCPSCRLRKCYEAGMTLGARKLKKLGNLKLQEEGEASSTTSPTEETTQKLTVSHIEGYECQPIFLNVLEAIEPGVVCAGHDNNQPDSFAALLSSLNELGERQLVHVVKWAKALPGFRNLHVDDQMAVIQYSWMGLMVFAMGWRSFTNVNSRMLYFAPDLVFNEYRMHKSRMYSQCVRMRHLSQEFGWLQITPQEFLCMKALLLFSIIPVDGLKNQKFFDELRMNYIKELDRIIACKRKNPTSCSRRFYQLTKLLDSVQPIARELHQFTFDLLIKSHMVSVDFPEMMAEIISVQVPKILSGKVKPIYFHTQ
# Method in brief: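 MDA-kb2, MMTV-luc (AR/GR elements); 3,000 cells/well; cpd + 0.5 nM R1881 final; 16 hr 37C, 0% CO2; ONE-Glo 30 min RT; luminescence.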
# [20] = qHTS assay to identify small molecule phospholipidosis (PLD) inducers (AID 1259344; active = well fitted curve in the direction sought with a large enough effect; an effect the other way counts as inactive or inconclusive; also: potency is read from the fitted curve at half-maximal effect)
# Method in brief: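 Cells (HepG2, 900 per well) attach for 4 h, receive LipidTOX Red and compound together, incubate 24 h at 37 C, are fixed 30 min with paraformaldehyde/Hoechst, then imaged at one site per well.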
compound,measurement,setting,value
COC(=O)c1ccccc1OC,Potency,[1],inactive
same,Potency,[2],inactive
same,Potency,[3],inactive
same,Potency,[4],inactive
same,Potency,[5],inactive
same,Potency,[6],inactive
same,Potency,[7],inactive
same,Potency,[8],inactive
same,Potency,[9],inactive
same,Potency,[10],inactive
same,Potency,[11],inactive
same,Potency,[12],inactive
same,Potency,[13],inactive
same,Potency,[14],inactive
same,Potency,[15],inactive
same,Potency,[16],inactive
C=CC(=O)Nc1cc2c(Nc3ccc(F)c(Cl)c3)ncnc2cc1OCCCN1CCOCC1,Potency,[1],12 µM (active)
same,Potency,[2],inactive
same,Potency,[3],6.01 µM (active)
same,Potency,[4],inactive
same,Potency,[5],8.49 µM (active)
same,Potency,[6],10.7 µM (active)
same,Potency,[17],9.52 µM (active)
same,Potency,[18],inactive
same,Potency,[7],9.52 µM (active)
same,Potency,[8],inactive
same,Potency,[10],0.376 µM (active)
same,Potency,[19],7.5 µM (active)
same,Potency,[11],inactive
same,Potency,[20],0.891 µM (active)
same,Potency,[12],inactive
same,Potency,[13],inactive
same,Potency,[14],3.76 µM (active)
same,Potency,[15],7.5 µM (active)
same,Potency,[16],inactive
O=C(Oc1ccccc1)Oc1ccccc1,Potency,[1],inactive
same,Potency,[2],inactive
same,Potency,[3],inactive
same,Potency,[4],inactive
same,Potency,[6],inactive
same,Potency,[17],inactive
same,Potency,[18],inactive
same,Potency,[7],inactive
same,Potency,[8],inactive
same,Potency,[9],inactive
same,Potency,[10],inactive
same,Potency,[11],inactive
same,Potency,[12],inactive
same,Potency,[13],inactive
same,Potency,[16],inactive
Cc1cc(C(C)(C)C)c(O)c(C)c1Cn1c(=O)n(Cc2c(C)cc(C(C)(C)C)c(O)c2C)c(=O)n(Cc2c(C)cc(C(C)(C)C)c(O)c2C)c1=O,Potency,[1],inactive
same,Potency,[2],inactive
same,Potency,[3],inactive
same,Potency,[4],inactive
same,Potency,[18],inactive
same,Potency,[7],inactive
same,Potency,[8],inactive
same,Potency,[9],inactive
same,Potency,[10],inactive
same,Potency,[11],inactive
same,Potency,[12],inactive
same,Potency,[13],inactive
same,Potency,[14],inactive
same,Potency,[15],inactive
same,Potency,[16],inactive
CCCCC(CC)CN1CN(CC(CC)CCCC)CC(C)(N)C1 (configuration not stated),Potency,[1],10.7 µM (active)
same,Potency,[2],inactive
same,Potency,[3],19 µM (active)
same,Potency,[4],15.1 µM (active)
same,Potency,[5],19 µM (active)
same,Potency,[6],8.49 µM (active)
same,Potency,[17],10.7 µM (active)
same,Potency,[18],13.4 µM (active)
same,Potency,[8],21.3 µM (active)
same,Potency,[9],inactive
same,Potency,[10],26.6 µM (active)
same,Potency,[19],26.6 µM (active)
same,Potency,[11],inactive
same,Potency,[20],inactive
same,Potency,[12],inactive
same,Potency,[13],inactive
same,Potency,[15],inactive
same,Potency,[16],inactive
CC(C)=CCC1=C(O)c2ccccc2C(=O)C1=O,Potency,[1],inactive
same,Potency,[2],inactive
same,Potency,[3],inactive
same,Potency,[4],inactive
same,Potency,[5],inactive
same,Potency,[18],inactive
same,Potency,[7],inactive
same,Potency,[8],inactive
same,Potency,[19],inactive
same,Potency,[12],inactive
same,Potency,[13],inactive
same,Potency,[16],inactive
[Cl][Pt-2]([Cl])([Cl])[Cl],Potency,[1],inactive
same,Potency,[2],inactive
same,Potency,[3],inactive
same,Potency,[4],inactive
same,Potency,[5],inactive
same,Potency,[17],inactive
same,Potency,[18],inactive
same,Potency,[7],inactive
same,Potency,[8],inactive
same,Potency,[9],inactive
same,Potency,[10],inactive
same,Potency,[11],inactive
same,Potency,[12],inactive
same,Potency,[13],inactive
same,Potency,[16],inactive
O=C(O)O,cytotoxicity increase,[1],-1.24% [at 6.97 µM]
same,cytotoxicity,[2],0.722% [at 6.97 µM]
same,cytotoxicity increase,[3],-9.49% [at 6.97 µM]
same,cytotoxicity increase,[4],-0.487% [at 6.97 µM]
same,"activity change, negative = cytotoxic",[5],-0.68% [at 6.97 µM]
same,"activity change, negative = cytotoxicity",[6],-0.471% [at 6.97 µM]
same,"activity change, negative = cytotoxicity",[17],1.73% [at 6.97 µM]
same,activity change,[18],"1.05% [at 6.97 µM, active compounds read high]"
same,"activity change, negative = cytotoxicity",[7],-3.52% [at 6.97 µM]
same,cytotoxicity increase,[8],4.8% [at 6.97 µM]
same,"viability change, negative = cytotoxic",[10],0.635% [at 8.39 µM]
same,"activity change, negative = inhibition",[11],-65% [at 8.39 µM]
same,"activity change, negative = inhibition",[12],2.76% [at 8.39 µM]
same,"activity change, negative = cytotoxicity",[13],-4.12% [at 8.39 µM]
same,"viability change, negative = cytotoxic",[14],1.19% [at 8.39 µM]
same,"viability change, negative = cytotoxic",[15],-2.57% [at 8.39 µM]
same,activity change,[16],"0.72% [at 8.39 µM, active compounds read high]"
[Cu+],Potency,[1],inactive
same,Potency,[2],inactive
same,Potency,[3],inactive
same,Potency,[4],inactive
same,Potency,[5],inactive
same,Potency,[17],inactive
same,Potency,[18],inactive
same,Potency,[7],inactive
same,Potency,[8],inactive
same,Potency,[9],inactive
same,Potency,[10],inactive
same,Potency,[11],inactive
same,Potency,[12],inactive
same,Potency,[13],inactive
same,Potency,[14],inactive
same,Potency,[15],inactive
same,Potency,[16],inactive
O=c1[nH]c(=O)n([C@H]2C[C@H](O)[C@@H](CO)O2)cc1F,Potency,[1],inactive
same,Potency,[2],5.35 µM (active)
same,Potency,[3],6.01 µM (active)
same,Potency,[4],inactive
same,Potency,[5],inactive
same,Potency,[17],inactive
same,Potency,[18],inactive
same,Potency,[7],inactive
same,Potency,[8],6.01 µM (active)
same,Potency,[9],inactive
same,Potency,[10],inactive
same,Potency,[11],inactive
same,Potency,[20],inactive
same,Potency,[12],inactive
same,Potency,[13],inactive
same,Potency,[14],inactive
same,Potency,[15],inactive
same,Potency,[16],inactive
